TDP1 cell noCPT = qHTS for Inhibitors of human tyrosyl-DNA phosphodiesterase 1 (TDP1): qHTS in cells in absence of CPT; DT40 Tdp1-/- hTDP1 cells, no CPT, ATP luminescence, 48 h; hit rate 15% among 420,000; Potency, µM (top dose mostly 46.2 µM), inactives show at the highest dose activity change, negative = growth inhibition, hits mostly inhibitors; note: potency is the fitted concentration of half-maximal effect; nearly all actives have a fitted effect of over 55% in size
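Seeded 400 DT40-hTDP1 cells/well (vehicle DMSO, no 20 nM CPT); pinned compounds; ≥48 hr at 37 °C; CellTiter-Glo luminescence as viability measure.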
HT1080-NT tox = kills 2HG-producing HT-1080-NT fibrosarcoma cells. AID 686970. hit rate 1.6% among 360,000. HT-1080-NT fibrosarcoma viability, CellTiter-Glo ATP luminescence, 48 h. Potency, µM (titrated, usually from 46.1 µM), inactives show at the top dose activity, negative = less viability, usual class: cytotoxic;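 note: NT is the 2HG producing partner of a matched IDH1 knockdown line; potency is the fitted concentration of half-maximal effect; 0% = DMSO-treated cells and -100% = media-only wells without cells; nearly all actives have a fitted effect of over 55% in size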
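A 48-hour cytotoxicity screen used HT-1080-NT cells plated 2 hours before compound delivery. ATP-based CellTiter-Glo luminescence measured viability, normalized to DMSO and no-cell controls.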
IL-1B inflam inh = inhibitors of inflammasome signaling (IL-1 beta secretion); hit rate 4.7% among 360,000; activity change, % at 57.5 µM; THP-1 LPS/ATP IL-1B secretion, AlphaLISA, 16 h; stronger effect = lower value; in the data active = activity change below about -50%; inconclusive = mostly about -30% to -49%
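Secreted IL-1B measured by AlphaLISA bead assay after 16 h compound exposure of THP-1 cells; compounds (final up to 57.5 uM) added 1 h before LPS (250 ng/mL) and ATP (1.25 mM) stimulation; lower signal means less secretion.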
HT1080 IDH1KD tx = kills HT-1080 cells with IDH1 knockdown | HT-1080 IDH1 knockdown viability, ATP luminescence, 48 h | Potency, µM (top dose mostly 46.1 µM), without a hit: at the top dose activity, negative = toxicity, hits mostly cytotoxic | hit rate 2% among 360,000 | AID 686971;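 note: potency is the fitted concentration of half-maximal effect; 0% = DMSO wells and -100% = cell-free medium wells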
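Luminescent ATP read-out (CellTiter-Glo, 10 min at room temperature) after 48 h compound exposure at 37 °C gave viability of IDH1-knockdown HT-1080 cells. Activity was normalised to DMSO and cell-free wells, then fitted as concentration-response curves.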
ALOX12 inh = blocks human arachidonate 12S-lipoxygenase. P18054. purified 12hLO, xylenol orange hydroperoxide absorbance. Potency, µM (titrated, usually from 108 µM), for the others: at the top dose activity change, negative = inhibition, most hits filed as inhibitors. hit rate 1.1% among 580,000; note: potency is the fitted concentration of half-maximal effect
Target sequence (P18054 whole entry, looked up): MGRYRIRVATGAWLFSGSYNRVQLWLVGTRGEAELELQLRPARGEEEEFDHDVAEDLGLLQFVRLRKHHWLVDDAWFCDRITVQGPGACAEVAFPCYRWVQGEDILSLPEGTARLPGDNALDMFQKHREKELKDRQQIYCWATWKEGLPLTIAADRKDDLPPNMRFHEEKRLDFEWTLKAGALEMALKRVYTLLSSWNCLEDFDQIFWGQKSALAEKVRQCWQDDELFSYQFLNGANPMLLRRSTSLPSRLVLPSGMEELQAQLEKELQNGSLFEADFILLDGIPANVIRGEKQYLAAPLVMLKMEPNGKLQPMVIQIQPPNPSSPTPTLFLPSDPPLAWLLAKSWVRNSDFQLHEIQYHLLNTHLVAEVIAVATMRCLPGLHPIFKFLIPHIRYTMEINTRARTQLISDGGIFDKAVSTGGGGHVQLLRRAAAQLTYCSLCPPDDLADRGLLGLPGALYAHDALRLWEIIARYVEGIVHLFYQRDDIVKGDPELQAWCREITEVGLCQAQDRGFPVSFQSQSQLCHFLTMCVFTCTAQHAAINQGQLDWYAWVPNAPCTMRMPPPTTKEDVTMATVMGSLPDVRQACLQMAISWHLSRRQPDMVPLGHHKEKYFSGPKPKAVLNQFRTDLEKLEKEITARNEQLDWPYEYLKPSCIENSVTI
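Purified human 12hLO (150 nM final) in 25 mM Hepes, 0.01% Triton X-100, pH 7.0 was preincubated 15 min at room temperature with compound. Then 40 uM arachidonic acid was added, 30 min. Hydroperoxide was read by Fe-XO absorbance ratio 573/405 nm.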
TDP1 cell CPT = DT40-hTDP1 cell growth loss with CPT. chicken DT40 Tdp1-/-;hTDP1 cells + 20 nM CPT, ATP luminescence, 48 h. AID 686979. Potency, µM (series often up to 46.2 µM), for the others: top-dose activity change, negative = growth inhibition, hits mostly inhibitors. hit rate 12% among 420,000; note: potency is the fitted concentration of half-maximal effect; nearly all actives have a fitted effect of over 55% in size
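Cell growth measured by CellTiter-Glo luminescence after a minimum 48 h, 37 C compound exposure with 20 nM CPT in Tdp1-knockout DT40 cells stably expressing hTDP1, seeded 400/well; qHTS titration format.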
The depositor's hits bear a star; ? = inconclusive; / = not tested or not shown; [ ] = dose if it differs, or a comment. Shown is part of a subset that was picked to be rich in hits. Unless noted, calls come from the whole dose curve; as a rule, active = well fitted curve in the direction sought with a large enough effect; inconclusive = small, poorly fitted or top-dose-only effect, or another doubt; inactive = no such curve, though single readings can be large; an effect the other way counts as inactive or inconclusive. Unless noted, % is set by controls: 0 for no effect and ±100 for the full control effect.

SMILES	TDP1 cell noCPT	HT1080-NT tox	IL-1B inflam inh	HT1080 IDH1KD tx	ALOX12 inh	TDP1 cell CPT
[O-][n+]1ccccc1SSc1cccc[n+]1[O-]	0.12µM*	/	/	/	?	0.11µM*
CC(SC(C)c1ccccc1)C(=O)Nc1ccccc1F (stereo not drawn)	/	/	/	/	33%	/
C[N+](C)(C)c1ccc(/C=C/c2ccnc3ccccc23)cc1	0.63µM*	/	/	/	/	0.79µM*
CCCCN1C=C(C(=O)OC)C(c2ccccc2C(F)(F)F)C(C(=O)OC)=C1	-10%	10%	4	15%	-2%	-29%
COc1cccc(-c2cc(C(=O)NCc3ccco3)no2)c1	-23%	0%	-11	-5%	-14%	5%
CCOC(=O)N1CCN(S(=O)(=O)c2ccc(F)c(C(=O)Nc3ccc(C)c(Cl)c3)c2)CC1	21µM*	-5%	-70*	-3%	-8%	16µM*
CCS(=O)(=O)N1CCC2(CC1)NCCc1c2[nH]c2ccccc12	/	/	/	/	36%	/
CCOC(=O)c1c(C)oc2nc(C)nc(NCCc3ccc(C)cc3)c12	?	/	/	/	-12%	21µM*
CC(=O)Oc1c(-c2ccc(Br)o2)oc2ccccc2c1=O	15µM*	-19%	-29	?	35µM*	26µM*
Cc1ccnc(NC(=O)c2sc3cc(Cl)ccc3c2Cl)c1	-20%	14%	-14	27%	-10%	-3%
CC1CCCCN1S(=O)(=O)c1cnc(Cl)c(Br)c1 (stereo not drawn)	?	3%	-94*	-1%	16%	?
Cc1ccc(C(OCC(O)CN2CCCCC2)c2ccccc2)cc1 (stereo not drawn)	23µM*	-10%	?	0%	-21%	1%
Cc1ccc(C)c(Cn2c3ccccc3c3cnn(CC(=O)NCc4ccccn4)c(=O)c32)c1	?	-23%	14	-15%	41%	?
OCCN1CCN(CCCN2c3ccccc3C=Cc3ccccc32)CC1	6µM*	/	/	/	?	8.4µM*
CC[C@@H]1[C@H](NC(=O)CCc2c(C)[nH]c3ccccc3c2=O)[C@@H]2CCO[C@H]12	/	/	/	/	67%	/
COCCn1c(SCC(=O)NC(=O)NC2CCCCC2)nc2ccccc2c1=O	15µM*	-3%[9.24 µM]	-5	-1%	84%	?
Cc1nc(N2CCC(NC(=O)c3ccc[nH]3)CC2)cc(C(F)(F)F)n1	/	/	/	/	3%	/
CN(C)c1ccc(NC2=C(Cl)C(=O)c3ccccc3C2=O)cc1	12µM*	3.3µM*	-100*	2.3µM*	?	21µM*
CN(CCc1ccccc1)C(c1cc2ccccc2o1)c1nnnn1C(C)(C)C (stereo not drawn)	?	-25%	2	?	?	?
COc1ccc(Oc2cnn(-c3ccccc3)c(=O)c2Br)cc1	?	2%	-63*	0%	7%	?
O=C1N/C(=N\N=C\c2cccs2)SC1Cc1cccc(Cl)c1Cl (stereo not drawn)	5.2µM*	4.6µM*	15	6.5µM*	24%	3.3µM*
O=C(COC(=O)c1cc[n+]([O-])cc1)Nc1cccc(F)c1	-3%	-3%	-4	3%	?	4%
COc1cc(-c2cc3nc(NCc4cccs4)ccn3n2)cc(OC)c1OC	10µM*	?	-7	?	22%	10µM*
O=C(COc1ccc(F)cc1)Nc1ccc(OCc2cc(=O)n3ccsc3n2)cc1	-20%	/	/	/	-6%	-21%
Fc1ccc(-c2n[nH]c(=S)n2/N=C/c2c[nH]c3ccccc23)cc1	6.5µM*	3%	5	-7%	?	7.3µM*
SMILES	TDP1 cell noCPT	HT1080-NT tox	IL-1B inflam inh	HT1080 IDH1KD tx	ALOX12 inh	TDP1 cell CPT
Nc1nc(Cl)nc2ccc(Br)cc12	12µM*	-9%	22	-8%	-3%	?
O=C(O)COc1ccc(/C=C/C(=O)c2ccc(C3CCCCC3)cc2)cc1	18µM*	?	-101*	?	-23%	?
Cc1ccc(C(=O)N2CCN(c3ccc(C(F)(F)F)cn3)CC2)cc1	?	1%	0	-3%	2%	-28%
NC(COCc1ccccc1)c1csc(Nc2ncccn2)n1 (stereo not drawn)	?	-28%	-24	-19%	17%	-6%
O=C(NCCc1ccccc1)C(=O)NCC(c1cccnc1)N1CCN(c2ccccc2)CC1 (stereo not drawn)	16µM*	/	/	/	0%	21µM*
Oc1ccccc1NCC(O)Cn1ccc2ccccc21 (stereo not drawn)	21µM*	?	?	?	?	16µM*
CCOC(=O)c1[nH]cnc1C(=O)Nc1ccc(Cl)cc1	-9%	24%	-11	10%	-1%	-30%
CC1CC(C)CN(C(=O)C2CCC(CNS(=O)(=O)c3ccccc3)CC2)C1 (stereo not drawn)	29µM*	-11%	10	-2%	22%	?
COc1ccc2sc(N(CCCN(C)C)C(=O)c3ccc(C(=O)c4ccccc4)cc3)nc2c1	?	?	-88*	?	?	16µM*
Cc1cccc(-n2c(=O)c3ccccc3n(Cc3ccccc3)c2=O)c1	?	/	/	/	-20%	23µM*
Cc1ccccc1-n1cc(-c2ccnc(NC3CCN(C)CC3)n2)cn1	/	/	/	/	19%	/
CCOc1ccc(-c2noc([C@@H]3O[C@H](CO)[C@@H](O)[C@H]3O)n2)cc1	?	12%	-58*	8%	-6%	?
CCOC(=O)c1c(C)[nH]c(CCC(=O)Nc2ccc(Cl)cc2C)c1C	?	/	/	/	-6%	-41%
COc1ccc(NC(=O)CCCOc2ccc(Cl)c(C)c2)cc1S(=O)(=O)N1CCOCC1	?	-5%	-7	?	-5%	?
COc1cccc(NC(=O)COc2nc(C(C)C)c3c(c2C#N)CCCC3)c1	/	/	/	/	1%	/
COc1cc(CNCC2CCOCC2)ccc1OCC(O)CN(C)C1CCCCC1 (stereo not drawn)	/	/	/	/	46%	/
CCC(C)NCC(=O)Nc1ccc(-c2nc3cc(NC(=O)CNC(C)CC)ccc3o2)cc1 (stereo not drawn)	7.3µM*	-20%	-3	-25%	0%	6.5µM*
COCCn1c(SCC(=O)c2ccc(C3CCCCC3)cc2)nnc1-c1ccc(Cl)cc1	/	/	/	/	1%	/
COC(=O)c1ccc(C(=O)OC)c(NC(=O)CN2CCN(c3ccccc3OC)CC2)c1	26µM*	-5%	-10	9%	-26%	?

Assay outcomes (PubChem BioAssay)
